{
  "source": "PubChem BioAssay AID624206",
  "about": "(National Center for Advancing Translational Sciences (NCATS), 2012)",
  "note": "Calls of active or inactive are those of the source. Calls come from the whole dose curve; as a rule, active = well fitted curve in the direction sought with a large enough effect; inconclusive = small, poorly fitted or top-dose-only effect, or another doubt; inactive = no such curve, though single readings can be large or run the other way.",
  "data": [
    {"assay": "Quantitative high throughput screen to test cell viability of anti-malarial compounds targeting the delayed death phenotype.", "details": "HepG2 viability, CellTiter-Glo luminescence, 48 h", "description": "NIH Molecular Libraries Probe Production Network [MLPCN] NIH Chemical Genomics Center [NCGC] MLPCN Grant: R21 NS059500 Assay Provider: David Fidock and Eric Ekland, Columbia University The goal of this screen is to measuer the cytoxoxicity (against HepG2 cell line) of a set of anti-malarial compounds that target the delayed death pheonotype, by inhibiting the development of the apicoplast in the malarial parasite Plasmodium falciparum (described below) The biochemical processes that make this organelle essential for erythrocytic stage parasites are not well understood. However, antibiotics, such as azithromycin and tetracycline, which target the apicoplast translational machinery, have a potent antimalarial effect. […] We have developed a cell-based assay that measures parasite growth based on the expression of an integrated copy of a firefly luciferase reporter. To detect small molecules that cause this 'delayed death' phenotype, erythrocytes infected with the luciferase-expressing parasites were incubated with compounds for either one or two generations, corresponding to 48 and 96 hours, respectively. Compounds that inhibit parasite growth in the second generation, but not the first, should be enriched in antimalarials that target the apicoplast. Growth inhibition is detected by a decrease in luciferase activity\nCells were plated at a density of 2000 cells/well/5uL in 1536 well white tissue culture plate with culture medium. Triplicate plates were prepared. Plates were incubated at 37C, 5% CO2 for 5 hours and then 23nL of compounds and positive control were transferred to the assay plates. Tetraoctylammonium bromide was added as a positive control. Plates were then incubated at 37C, 5% CO2 for 48 hours. 5 uL of CellTitler-Glo buffer was added to each well and then incubated for 30 min at room temperature. Luminescence was measured using ViewLux (1 second, slow, 2X).", "values": [
      {"smiles": "CCCCOc1ccc(N2C(N)=NC(N)=NC23CCCCC3)cc1", "max response": "-12% (inactive)"},
      {"smiles": "CCCc1c(CC)c(=N)c2ccccc2n1C", "max response": "13.6% (inactive)"},
      {"smiles": "Cc1c(F)c(N2CCNC(C)C2)cc2c1c(=O)c(C(=O)O)cn2C1CC1", "note": "(stereo not drawn)", "max response": "12.4% (inactive)"}
    ]}
  ]
}
